# About 79,000 compounds went through this panel and 15% of them were active in at least one assay; those are over-represented in the sample as a whole. A number with no mark means an inactive call. Activity calls are given as the source filed them. No stated cut-off is given here; in the data, active means growth inhibition above about 70%; inactive means the rest.
# Experiments:
# [1] = NCI Yeast Anticancer Drug Screen. Data for the rad52 strain (AID 147);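 further: 0% = growth of vehicle-treated control cultures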; details: S. cerevisiae rad52 mutant growth inhibition, hits give high values
# How it was run: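 Measured: yeast growth inhibition. System: strain with a defined DNA damage repair alteration. Reference: vehicle-treated control cultures.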
# [2] = NCI Yeast Anticancer Drug Screen. Data for the wt1 strain (AID 149);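 further: 0% = growth of vehicle-treated wt1 cultures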; details: S. cerevisiae wt1 strain (SPY 50644) growth inhibition, hits give high values
# How it was run: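 Yeast wt1 strain exposed to compounds; growth inhibition measured relative to vehicle-treated controls.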
# [3] = NCI Yeast Anticancer Drug Screen. Data for the rad50 strain (AID 155);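 further: 0% = growth of vehicle-only cultures of the same strain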; details: S. cerevisiae rad50 strain growth inhibition, hits give high values
# How it was run: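 Yeast carrying a defined DNA repair defect were exposed to test compounds, and growth was compared with vehicle-treated controls to give percent inhibition.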
# [4] = NCI Yeast Anticancer Drug Screen. Data for the mec2-1 strain (AID 157); details: S. cerevisiae mec2-1 strain, hits give high values
# How it was run: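 Test agents were screened against the mec2-1 yeast strain, with defined DNA repair or cell cycle alteration. Growth was scored as inhibition against vehicle-only controls.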
# [5] = NCI Yeast Anticancer Drug Screen. Data for the rad14 strain (AID 159);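 further: 0% = growth of vehicle-treated control cultures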; details: S. cerevisiae rad14 strain growth inhibition, hits give high values
# How it was run: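 Yeast cells carrying a defined DNA-repair defect were exposed to compounds, and growth inhibition was calculated relative to vehicle-treated control cultures.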
# [6] = NCI Yeast Anticancer Drug Screen. Data for the sgs1 mgt1 strain (AID 161);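 further: 0% = growth of cultures given vehicle only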; details: S. cerevisiae sgs1 mgt1 strain, hits give high values
# How it was run: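 Genetically altered yeast, compound exposure, growth inhibition relative to vehicle.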
# [7] = NCI Yeast Anticancer Drug Screen. Data for the CLN2oe strain (AID 163);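 further: 0% = growth of vehicle-only control cultures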; details: S. cerevisiae CLN2oe strain, hits give high values
# How it was run: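 Here, growth inhibition in a cell-cycle-altered yeast strain after compound exposure was quantified against vehicle control growth.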
# [8] = NCI Yeast Anticancer Drug Screen. Data for the cln2 rad14 strain (AID 165);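 further: 0% = growth equal to vehicle treated cultures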; details: S. cerevisiae cln2 rad14 strain, hits give high values
# How it was run: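 Growth of compound-exposed yeast (cln2 rad14 genotype) measured and expressed as inhibition relative to vehicle.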
# [9] = NCI Yeast Anticancer Drug Screen. Data for the bub3 strain (AID 167); details: S. cerevisiae bub3 mutant strain, hits give high values
# How it was run: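 Compounds were applied to a genetically altered yeast strain carrying a cell-cycle control defect. Growth inhibition was scored against vehicle-treated controls.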
# [10] = NCI Yeast Anticancer Drug Screen. Data for the wt2 strain (AID 169);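 further: 0% = growth of vehicle-treated yeast cultures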; details: S. cerevisiae wt2 strain growth inhibition, hits give high values
# How it was run: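 Genetically defined yeast strains from a DNA-repair/cell-cycle panel were used. Compound-exposed yeast growth was measured, and the inhibition was calculated relative to vehicle treatment.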
# [11] = NCI Yeast Anticancer Drug Screen. Data for the mlh1 strain (AID 171);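 further: 0% = growth of vehicle-treated control cultures of the same strain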; details: S. cerevisiae mlh1 strain growth inhibition, hits give high values
# How it was run: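 Here the genetically defined yeast mutant is grown with each compound, and the extent to which its growth falls below that of vehicle-exposed cells is reported.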
# [12] = NCI Yeast Anticancer Drug Screen. Data for the sgs1 strain (AID 173);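 further: 0% = growth of vehicle-only control cultures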; details: S. cerevisiae sgs1 mutant, hits give high values
# How it was run: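 Relative growth inhibition, referenced to vehicle, was determined in a yeast strain with a defined alteration affecting DNA damage repair or cell cycle control after compound exposure.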
# [13] = NCI Yeast Anticancer Drug Screen. Data for the mlh1 rad18 strain (AID 175); details: S. cerevisiae mlh1 rad18 strain growth inhibition, hits give high values
# How it was run: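 In this whole-cell yeast screen, a strain with altered DNA damage repair is challenged with compound, and its growth is measured against matched vehicle-treated controls.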
# [14] = NCI Yeast Anticancer Drug Screen. Data for the rad18 strain (AID 177); details: S. cerevisiae rad18 mutant growth inhibition, hits give high values
# How it was run: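 Screen uses a yeast strain with a defined lesion in DNA damage repair; compound effect is read as loss of growth compared to untreated vehicle cultures.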
# [15] = NCI Yeast Anticancer Drug Screen. Data for the mgt1 strain (AID 153); details: S. cerevisiae mgt1 mutant growth inhibition, hits give high values
# How it was run: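 After exposure of the mgt1 yeast mutant to compound, growth was measured and reported as inhibition compared with vehicle controls.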
# [16] = at 5.0 µM (retest, dose inferred, filed as 0.5)
# [17] = at 50.0 µM (retest, dose inferred, filed as 5.0)
smiles,measurement,setting,value
O=C1C=CC(=Nc2ccccc2)c2ccccc21,growth inhibition,[1]; at 1.2 µM,1%
same,growth inhibition,[1]; at 3.7 µM,5%
same,growth inhibition,[1]; at 11.0 µM,20%
same,growth inhibition,[1]; at 33.0 µM,55%
same,growth inhibition,[1]; at 100.0 µM,77% (active)
same,growth inhibition,[2]; at 1.2 µM,8%
same,growth inhibition,[2]; at 3.7 µM,12%
same,growth inhibition,[2]; at 11.0 µM,21%
same,growth inhibition,[2]; at 33.0 µM,38%
same,growth inhibition,[2]; at 100.0 µM,45%
same,growth inhibition,[3]; at 1.2 µM,3%
same,growth inhibition,[3]; at 3.7 µM,15%
same,growth inhibition,[3]; [16],-8%
same,growth inhibition,[3]; at 11.0 µM,65%
same,growth inhibition,[3]; at 33.0 µM,88% (active)
same,growth inhibition,[3]; [17],70% (active)
same,growth inhibition,[3]; at 50.0 µM,37.9%
same,growth inhibition,[3]; at 100.0 µM,85% (active)
same,growth inhibition,[4]; at 1.2 µM,5%
same,growth inhibition,[4]; at 3.7 µM,10%
same,growth inhibition,[4]; [16],22%
same,growth inhibition,[4]; at 11.0 µM,19%
same,growth inhibition,[4]; at 33.0 µM,28%
same,growth inhibition,[4]; [17],43%
same,growth inhibition,[4]; at 50.0 µM,45.3%
same,growth inhibition,[4]; at 100.0 µM,44%
same,growth inhibition,[5]; at 1.2 µM,-1%
same,growth inhibition,[5]; at 3.7 µM,1%
same,growth inhibition,[5]; at 11.0 µM,12%
same,growth inhibition,[5]; at 33.0 µM,38%
same,growth inhibition,[5]; at 100.0 µM,58%
same,growth inhibition,[6]; [16],30%
same,growth inhibition,[6]; [17],60%
same,growth inhibition,[6]; at 50.0 µM,31.6%
same,growth inhibition,[7]; at 1.2 µM,-2%
same,growth inhibition,[7]; at 3.7 µM,-4%
same,growth inhibition,[7]; at 11.0 µM,6%
same,growth inhibition,[7]; at 33.0 µM,43%
same,growth inhibition,[7]; at 100.0 µM,39%
same,growth inhibition,[8]; [16],-17%
same,growth inhibition,[8]; [17],32%
same,growth inhibition,[8]; at 50.0 µM,24.6%
same,growth inhibition,[9]; at 1.2 µM,12%
same,growth inhibition,[9]; at 3.7 µM,37%
same,growth inhibition,[9]; [16],65%
same,growth inhibition,[9]; at 11.0 µM,62%
same,growth inhibition,[9]; at 33.0 µM,84% (active)
same,growth inhibition,[9]; [17],94% (active)
same,growth inhibition,[9]; at 50.0 µM,82.3% (active)
same,growth inhibition,[9]; at 100.0 µM,88% (active)
same,growth inhibition,[10]; at 1.2 µM,8%
same,growth inhibition,[10]; at 3.7 µM,17%
same,growth inhibition,[10]; at 11.0 µM,35%
same,growth inhibition,[10]; at 33.0 µM,54%
same,growth inhibition,[10]; at 100.0 µM,69%
same,growth inhibition,[11]; at 1.2 µM,3%
same,growth inhibition,[11]; at 3.7 µM,5%
same,growth inhibition,[11]; at 11.0 µM,20%
same,growth inhibition,[11]; at 33.0 µM,67%
same,growth inhibition,[11]; at 100.0 µM,82% (active)
same,growth inhibition,[12]; at 1.2 µM,5%
same,growth inhibition,[12]; at 3.7 µM,12%
same,growth inhibition,[12]; at 11.0 µM,29%
same,growth inhibition,[12]; at 33.0 µM,60%
same,growth inhibition,[12]; at 100.0 µM,76% (active)
same,growth inhibition,[13]; [16],27%
same,growth inhibition,[13]; [17],87% (active)
same,growth inhibition,[13]; at 50.0 µM,36.5%
same,growth inhibition,[14]; at 1.2 µM,2%
same,growth inhibition,[14]; at 3.7 µM,6%
same,growth inhibition,[14]; at 11.0 µM,37%
same,growth inhibition,[14]; at 33.0 µM,84% (active)
same,growth inhibition,[14]; at 100.0 µM,80% (active)
O=C1C(Cl)=C(Cl)C(Cl)(Cl)C(Cl)C1(Cl)Cl (stereo not drawn),growth inhibition,[1]; at 1.2 µM,14%
same,growth inhibition,[1]; at 3.7 µM,27%
same,growth inhibition,[1]; at 11.0 µM,71% (active)
same,growth inhibition,[1]; at 33.0 µM,99% (active)
same,growth inhibition,[1]; at 100.0 µM,99% (active)
same,growth inhibition,[2]; at 1.2 µM,2%
same,growth inhibition,[2]; at 3.7 µM,5%
same,growth inhibition,[2]; at 11.0 µM,21%
same,growth inhibition,[2]; at 33.0 µM,94% (active)
same,growth inhibition,[2]; at 100.0 µM,99% (active)
same,growth inhibition,[15]; at 1.2 µM,5%
same,growth inhibition,[15]; at 3.7 µM,25%
same,growth inhibition,[15]; at 11.0 µM,45%
same,growth inhibition,[15]; at 33.0 µM,99% (active)
same,growth inhibition,[15]; at 100.0 µM,99% (active)
same,growth inhibition,[3]; at 1.2 µM,16%
same,growth inhibition,[3]; at 3.7 µM,26%
same,growth inhibition,[3]; [16],21%
same,growth inhibition,[3]; at 11.0 µM,58%
same,growth inhibition,[3]; at 33.0 µM,99% (active)
same,growth inhibition,[3]; [17],98% (active)
same,growth inhibition,[3]; at 50.0 µM,99.3% (active)
same,growth inhibition,[3]; at 100.0 µM,99% (active)
same,growth inhibition,[4]; at 1.2 µM,8%
same,growth inhibition,[4]; at 3.7 µM,29%
same,growth inhibition,[4]; [16],22%
same,growth inhibition,[4]; at 11.0 µM,49%
same,growth inhibition,[4]; at 33.0 µM,99% (active)
same,growth inhibition,[4]; [17],99% (active)
same,growth inhibition,[4]; at 50.0 µM,99.5% (active)

# Reference: PubChem BioAssay (NCI)
